Assay results reported in PubChem BioAssay (NCI).
The panel holds about 83,000 compounds, 20% with a hit somewhere; the sample as a whole holds those more often.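 The test compound was applied at a single concentration to cells in 96-well plates for 48 hours, and percent growth was recorded.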 A number with no mark means an inactive call. Active and inactive are the calls of the source. The calls were made as follows: active = growth percent below 10; inactive = the rest.

These compounds were tested on HL-60(TB) leukemia (assay: NCI-60 one-dose screen, 48 h (100 = growth as untreated, 0 = no growth, -100 = all killed)). Settings: 10 µM unless noted.
`Cn1c(=O)c2[nH]c(=S)n(Cc3ccccc3)c2n(C)c1=O` showed a growth of 101%. Work on `CCNc1ccc(-c2nc3ccccc3n3cccc23)cc1` yielded a growth of 86%. `CCOC(=O)c1cc(C(=O)c2ccc(OC)c(OC)c2)n2ccc(/C=C/c3cc[n+](CC(=O)c4ccc(OC)c(OC)c4)cc3)cc12` gave a growth of 88.6%. With `N#Cc1ccc(OC(=O)Nc2ccc(Cl)c(Cl)c2)cc1` the growth was 64.2%. In the case of `O=C1c2ccccc2C(=O)N1CCCCNc1ccccc1`, the growth is reported as 5.16% (active). For `Cc1cc2c(cc1C)N(C(=O)CCl)CC(=O)N2`, the growth was 8.25% (active). `CC/C=C\C[C@H](O)C/C=C1/C(=O)C=C[C@@H]1C/C=C\CCCC(=O)O` gave a growth of 75.2%. `Fc1ccc(-c2nnc(N3CCOCC3)c3ccccc23)cc1` was tested, and the growth was 264%. For `CC(=O)C(=Cc1ccc(C=C(C(C)=O)C(C)=O)cc1)C(C)=O`, the growth was 7.08% (active). `CCN(CC)CC(=O)Nc1c(C)ccc(N)c1C` gave a growth of 74.2%. With `CCCCC(CCCCCC(CCCC)C1NC(C)Cc2cc(OC)c(OC)cc21)C1NC(C)Cc2cc(OC)c(OC)cc21` (configuration not stated) the growth was -79.7% (active). Compound `Cc1sc2nc(NCCc3cccs3)[nH]c(=O)c2c1C` has a growth of 102%. In the case of `Clc1ccc(Nc2ccnc(NCCNc3ccnc4cc(Cl)ccc34)n2)cc1`, the growth is reported as -71% (active). `CC(C)N(CCCC#N)C(C)C` was tested, and the growth was 102%. With `CCN(CC)Cc1cc(Nc2ccnc3cc(Cl)ccc23)ccc1O` the growth was 94.5%. For `C=C(C=O)[C@@H]1CC=C(C=O)CC1`, the growth was -33.2% (active). In the case of `Cc1ccc(C2CC(c3cccc(Nc4ccncc4)c3)=NN2c2ccc(Cl)cc2)cc1` (configuration not stated), the growth is reported as -55.6% (active).
